Hit rate of the full screen: of about 360,000 compounds, about 2,400 (0.67%) were called active. Many of the other results were omitted from the sample, so actives are more common in it than they were. Unmarked numbers belong to inactive results.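 How the source made its calls: active means activation above a run cutoff, the mean activation of all tested compounds plus 3 SD (cut at about 14% in these data); inactive means the rest.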

For the assay, the target named is 5-hydroxytryptamine receptor 2A (Mus musculus) (UniProt P35363). Put plainly: activation of mouse 5-HT2A receptor – cell-based, luminescence, primary screen (AID 624169).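 Further: 0% = plate median of compound wells and 100% = 30 µM serotonin.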 As to conditions: CHO-K1 mHTR2A beta-arrestin complementation, at 7.6 µM, active compounds read high, percent of 30 µM serotonin response.
Sequence of 5-hydroxytryptamine receptor 2A (Mus musculus) (P35363 whole entry, looked up): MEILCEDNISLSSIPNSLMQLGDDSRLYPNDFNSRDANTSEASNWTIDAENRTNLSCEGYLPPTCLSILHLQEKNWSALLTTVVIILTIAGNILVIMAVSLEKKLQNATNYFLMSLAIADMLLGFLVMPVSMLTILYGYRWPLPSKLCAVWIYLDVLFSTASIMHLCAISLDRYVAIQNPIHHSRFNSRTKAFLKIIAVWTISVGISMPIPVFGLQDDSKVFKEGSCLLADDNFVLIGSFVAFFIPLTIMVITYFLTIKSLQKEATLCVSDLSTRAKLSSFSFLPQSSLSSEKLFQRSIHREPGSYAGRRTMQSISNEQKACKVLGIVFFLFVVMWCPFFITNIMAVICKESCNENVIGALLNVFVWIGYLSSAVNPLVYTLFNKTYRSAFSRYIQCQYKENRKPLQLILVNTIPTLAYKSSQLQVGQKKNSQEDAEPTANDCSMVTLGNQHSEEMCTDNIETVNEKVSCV
For the compound `CSc1ncnc2c1ncn2CCCNCc1cccs1`, the activation is 19.2% (active).
To `COc1ccc(/C=N/NC(=O)Cn2cc(C(F)(F)F)ccc2=O)cc1` belongs -1.47%.
To `Cc1ccc2cc(CCNC(=O)c3ccc4c(c3)OCO4)c(=O)[nH]c2c1` belongs 5.29%; to `C/C(=N\OCC(=O)Nc1ccc(Br)cc1)c1cccs1`, -2.57%; to `Cc1ccc(C(=O)N2CCN(C3CCCCC3)CC2)s1`, 7.15%.
For `O=C1C2N=NN(CC(=O)N3N=C(c4cccc5ccccc45)CC3c3ccccc3)C2C(=O)N1c1ccccc1` (stereo not drawn), the activation was 2.13%.
To `O=C(c1ccncc1)N1CCN(S(=O)(=O)c2cc(C(F)(F)F)cc(C(F)(F)F)c2)CC1` belongs -5.52%; to `Cc1c(C(=O)NCC2CC2)sc(=O)n1Cc1cccc(F)c1`, 15% (active); to `Cc1ccc(C)c(S(=O)(=O)N2CCN(c3ncnc4sccc34)CC2)c1`, 4.9%.
To `OCC1(Cc2ccccc2)CCN(Cc2cc3ccccc3o2)CC1` belongs 19.6% (active); to `COc1ccc(C(=O)Nc2c(N)nc(SCC(=O)N3CCC(C)CC3)[nH]c2=O)cc1OC`, 3.82%; to `O=C(NCCS(=O)(=O)N1CCN(c2ccc(F)cc2)CC1)c1ccc2c(c1)OCO2`, 5.83%.
The figure for `CCCCN1CC(N2CCN(Cc3cccc(C)c3)CC2)CS1(=O)=O` (stereo not drawn) is 12.1%; for `O=C(CSc1nnc(-c2ccncc2)o1)Nc1cccc(Cl)c1` it is -0.76%.
For `Cc1cc(OCCCC(=O)NCCN2C(=O)S/C(=C\c3cccnc3)C2=O)ccc1Cl`, the activation is 8.37%.
The figure for `CCCCC1N2CC3([N+](=O)[O-])CN1CC([N+](=O)[O-])(C2)C3(C)C` (stereo not drawn) is -2.15%; for `CC(C)(C)SCCSC1=CC(=O)CC(c2ccccc2)C1` (stereo not drawn) it is -1.98%; for `O=C(COC(=O)c1cc(S(=O)(=O)N2CCOCC2)ccc1F)NC1CC1` it is 20.8% (active).
For the compound `COc1ccc(S(=O)(=O)NC(C)c2ccccc2)cc1C(=O)N1CCCCC1` (stereo not drawn), the activation was 4.88%.
As for `CCCCn1c(SCC(=O)N2CCCC2=O)nc2cc(S(N)(=O)=O)ccc21`, the activation is 0%.
In the case of `O=C(OCCOc1ccccc1F)c1cc(S(=O)(=O)N2CCOCC2)ccc1F`, the activation was -6.59%.
To `Cc1nn(C)cc1S(=O)(=O)N1CCN(c2ccc(F)cc2)CC1` belongs -4.86%.
To `Cc1cccc(CN2CCN(C3CN(Cc4cn(Cc5cc(C)cc(C)c5)nn4)S(=O)(=O)C3)CC2)c1` (stereo not drawn) belongs 19.3% (active).
`CC(C)c1nnc(NC(=O)CCC(=O)N2CCN(c3cccc(Cl)c3)CC2)s1`: the activation was 10.8%.
Turning to `Cc1ccc(S(=O)(=O)NN=C2CC(C)(C)CC(=O)C2(C)C)cc1`, the activation is -0.12%.
To `CC(C)Oc1ccc(Cc2n[nH]c(=S)n2Cc2ccccc2)cc1Cl` belongs 0.66%.
`O=C(CN(Cc1ccc(Br)cc1)S(=O)(=O)c1ccccc1)NCc1ccncc1`: the activation is -1.63%.
The figure for `CC(C)c1cc(C(=O)O)on1` is 16.1% (active); for `CCOc1cc(CN2CCCC(CO)(Cc3ccc(F)cc3F)C2)ccc1OC` (stereo not drawn) it is -5.38%.
The figure for `COc1ccc(C2c3[nH]c4ccccc4c3C[C@H]3C(=O)N(CC(C)C)CC(=O)N23)c(OC)c1` (stereo partly drawn) is 26.6% (active); for `Cc1cc(O)c(C2(O)C(=O)Nc3ccccc32)cc1C` (stereo not drawn) it is -4.53%; for `Cc1cc(NC(=O)/C=C/C(=O)N(CC(=O)NC2CCCC2)c2ccc(F)cc2)no1` it is 5.36%.
The figure for `COc1ccc2c(c1)C(=C(C#N)C#N)C(=O)N2CCc1ccccc1` is -0.11%; for `CCCC(=O)N=c1sc2cccc(F)c2n1C` it is 39.7% (active); for `O=C(Nc1cccc(Cc2ccccc2)c1)Nc1ccc2nc([C@@H]3O[C@H](CO)[C@@H](O)[C@H](O)[C@H]3O)[nH]c2c1` it is -13%.
Take `COC(=O)c1ccc(S(=O)(=O)N2CCC(c3nc4ccccc4o3)CC2)cc1`: the activation is 2.01%.
Take `O=C1N(Cc2ccc3c(c2)OCO3)c2ccccc2C1(O)c1c[nH]c2ccccc12` (stereo not drawn): the activation is 4.88%.
The figure for `NNc1cccc(C=Cc2ccccc2)cc1=O` is 15.7% (active); for `O=C(NCc1ccco1)/C(=C/c1ccco1)NC(=O)c1ccccc1` it is 2.71%; for `CCOC(=O)c1cccc(NC(=O)C2CCN(c3ncnc4c3nc3n4CCCCC3)CC2)c1` it is -3.05%.
The figure for `Cc1cccc(-n2c(Cc3cc(=O)[nH]c(=O)[nH]3)nnc2SCC(=O)Nc2cccc(C(F)(F)F)c2)c1` is 3.15%.
To `Nc1c(N(Cc2ccco2)C(=O)c2cccc(F)c2)c(=O)[nH]c(=O)n1Cc1ccccc1` belongs 16.4% (active); to `COc1ccc(CCNC(=O)C2CCCN2C(=O)Nc2ccccc2)cc1OC` (stereo not drawn), -3.12%.
In the case of `O=C(CN1C(=O)NC2(CCCCCC2)C1=O)Nc1ccc([N+](=O)[O-])cc1`, the activation was -2.54%.
To `CCOc1ccc(/C(O)=C2\C(=O)C(=O)N(c3ccc(OC)cc3)C2c2ccccc2[N+](=O)[O-])cc1` (stereo not drawn) belongs 23.9% (active).
The figure for `Cc1ccccc1C(=O)N1CCC(C(=O)Oc2ccc(C#N)cc2)CC1` is -3.91%; for `CCc1ccc(OCC(=O)N(Cc2ccccc2)C2CCS(=O)(=O)C2)cc1` (stereo not drawn) it is -6.02%.
Consider `CCOC(=O)[C@]12CCCC=C1N(Cc1ccc3c(c1)OCO3)C(=O)[C@H](CC(=O)N1CCN(C(=O)c3ccco3)CC1)C2`, for which the activation was 1.52%.
To `O=C1CCCc2c1[nH]c1ccc(Br)cc21` belongs 1.31%; to `Cc1nc2ccc(NC(=O)C3CCCCC3)cc2s1`, 5.67%.
To `CCNC(=S)N(CCc1c(C)[nH]c2ccc(C)cc12)Cc1ccco1` belongs -4.57%; to `COC(=O)c1ccc(CSc2nncn2N)cc1`, -0.96%.
The figure for `Cc1ccc(NS(=O)(=O)c2cccs2)cc1S(=O)(=O)N1CCCCCC1` is -1.7%; for `COc1cc(OC)c(OC)cc1CN1CCN(C(=O)c2cccc3ccccc23)CC1` it is 0.49%.
As to `CN(C)C(=O)c1nc2ccc(Cl)cn2c1CN1CCN(c2ncccn2)CC1`, the activation was 1.37%.
For the compound `c1ccc(-c2nnc3n2NC(c2ccc4c(c2)OCO4)S3)cc1` (stereo not drawn), the activation was -0.81%.
To `O=C(CN1CCOCC1)N1CCCc2c1c(=O)oc1ccc(OCc3ccccc3)cc21` belongs -4.24%; to `Cc1ccccc1NC(=O)C1CCN(C(=O)NC2CCCCC2)CC1`, -2.36%.
To `CCCCn1c(N)c(N(CC(C)C)C(=O)CN(C)S(=O)(=O)c2ccc(F)cc2)c(=O)[nH]c1=O` belongs 2.45%; to `COC(=O)c1ccc(CSc2nnc(NC(C)C)s2)cc1`, 16% (active); to `CN(c1ccccc1)S(=O)(=O)c1ccc(C(=O)N2CCN(c3ccccc3Cl)CC2)cc1`, -7.83%.
To `O=C(COC(=O)CCOc1ccccc1)Nc1cc(S(=O)(=O)N2CCCCC2)ccc1Cl` belongs 2.8%; to `COCCN(C(=O)c1ccccc1F)c1c(N)n(Cc2ccccc2)c(=O)[nH]c1=O`, -0.11%; to `CNS(=O)(=O)c1cccc(C(=O)OCC(=O)N2c3ccccc3NC(=O)C2(C)C)c1`, -2.19%.
On to `CCOC(=O)/C=C/c1ccc(C(F)(F)F)cc1S(=O)(=O)NC(C)(C)C`, for which the activation was -0.74%.
The figure for `Cc1ccc(CC2(C)C(=O)Nc3ccc(OC(F)(F)F)cc32)cc1` (stereo not drawn) is -3.94%; for `Cc1cccc(CN2CCN(C3CN(Cc4ccccc4)S(=O)(=O)C3)CC2)c1` (stereo not drawn) it is 20.9% (active).
The figure for `CN(c1ccc(O)cc1)c1nc(-c2cccnc2)cs1` is -2.76%; for `CCOC(=O)/C=c1\s/c(=C\c2ccccc2OC)c(=O)n1CC(=O)N1CCOCC1` it is 15.6% (active); for `CCC(C)N1CC(=O)N2Cc3[nH]c4ccccc4c3C[C@H]2C1=O` (stereo partly drawn) it is -3.21%.
To `Cc1cccc(NC(=O)CSc2nnc(NC(=O)CN3CCOCC3)s2)c1` belongs 4.08%; to `O=C(NCc1ccccc1)[C@@H]1CSC2c3ccccc3C(=O)N21` (stereo partly drawn), 1.3%; to `COCCCN1C(=O)c2ccc(C(=O)Nc3ccc(OC)cc3OC)cc2C1=O`, 12.7%.
Turning to `O=C(Nc1cc(=O)[nH]c2ncnn12)c1ccccc1Cl`, the activation was 16.4% (active).
The figure for `Cn1c2c(c(=O)n(C)c1=O)C1c3ccccc3OCC1C(C)(C)O2` (stereo not drawn) is -0.33%; for `CC1(Cc2ccccc2C#N)C(=O)Nc2ccc(-c3ccc4[nH]ccc4c3)cc21` (stereo not drawn) it is -1.29%.
To `CC(=O)N1CCN(C(=O)c2cc(-c3ccc(Cl)s3)nc3ccccc23)CC1` belongs -0.1%; to `OC(COCCC12CC3CC(CC(C3)C1)C2)CN1CCCCC1` (stereo not drawn), -6.43%.
To `CN1CCN(C(=O)/C(=C\c2cccs2)NC(=O)c2cccs2)CC1` belongs -0.61%; to `O=C(CSc1nncs1)NC1CCCc2ccccc21` (stereo not drawn), -0.06%.
On to `CC(=O)c1ccc(NC(=O)C(C)OC(=O)c2ccc(NS(=O)(=O)c3ccc4[nH]c(=O)[nH]c4c3)cc2)cc1` (stereo not drawn), for which the activation is -1.56%.
To `CC(C)CC1C(=O)N(Cc2cn(Cc3ccco3)nn2)CCS(=O)(=O)N1Cc1ccc(-c2ccc(Cl)c(Cl)c2)cc1` (stereo not drawn) belongs -3.53%; to `COc1ccc(-c2nc3cc([N+](=O)[O-])ccc3o2)cc1OC`, 15.3% (active); to `CC1CCCC(NC(=O)c2cc(-c3ccncc3)nc3ccccc23)C1C` (stereo not drawn), -0.93%.
To `COc1cccc(OC)c1C(=O)N1CCN(Cc2ccccc2F)CC1` belongs 2%; to `Cc1oc2nc(SCC(=O)NCc3cccnc3)nc(N)c2c1C`, 0.74%; to `Cc1ccc(C(=O)N/C(=C/c2cccs2)C(=O)N2CCCCC2)cc1`, 19.9% (active).
Turning to `COC(=O)[C@@]1(Cc2ccc(F)cc2)[C@H]2c3cc(C(=O)N4CCCC4)n(C[C@H](O)CO)c3C[C@H]2CN1C(=O)c1ccccc1`, the activation is 3.75%.

(Values after PubChem BioAssay AID624169 (The Scripps Research Institute Molecular Screening Center, 2012).)
